Measured values taken from PubChem BioAssay AID687016 (The Scripps Research Institute Molecular Screening Center, 2013).
In all, about 370,000 compounds went through this assay and about 2,800 (0.76%) were called active. Shown is part of a subset that was picked to be rich in actives. Unmarked numbers belong to inactive results. No stated cut-off is given here; in the data, active means inhibition above about 21%; inactive means the rest.

biological target: E3 ubiquitin-protein ligase UHRF1 (Homo sapiens) (UniProt Q96T88); experiment: UHRF1 methylated DNA binding inhibitors, primary screen, counter-screen for MBD2 inhibitor project, biochemical, TR-FRET, human UHRF1, single concentration (AID 687016); details: UHRF1 binding to methylated oligo, at 4.4 µM, stronger effect = higher value;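 further: UHRF1 SRA domain binding a hemimethylated CpG hairpin DNA probe; 0% = median of test compound wells and 100% = reference inhibitor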
Sequence (Q96T88 whole entry, looked up, the tested form may be a part): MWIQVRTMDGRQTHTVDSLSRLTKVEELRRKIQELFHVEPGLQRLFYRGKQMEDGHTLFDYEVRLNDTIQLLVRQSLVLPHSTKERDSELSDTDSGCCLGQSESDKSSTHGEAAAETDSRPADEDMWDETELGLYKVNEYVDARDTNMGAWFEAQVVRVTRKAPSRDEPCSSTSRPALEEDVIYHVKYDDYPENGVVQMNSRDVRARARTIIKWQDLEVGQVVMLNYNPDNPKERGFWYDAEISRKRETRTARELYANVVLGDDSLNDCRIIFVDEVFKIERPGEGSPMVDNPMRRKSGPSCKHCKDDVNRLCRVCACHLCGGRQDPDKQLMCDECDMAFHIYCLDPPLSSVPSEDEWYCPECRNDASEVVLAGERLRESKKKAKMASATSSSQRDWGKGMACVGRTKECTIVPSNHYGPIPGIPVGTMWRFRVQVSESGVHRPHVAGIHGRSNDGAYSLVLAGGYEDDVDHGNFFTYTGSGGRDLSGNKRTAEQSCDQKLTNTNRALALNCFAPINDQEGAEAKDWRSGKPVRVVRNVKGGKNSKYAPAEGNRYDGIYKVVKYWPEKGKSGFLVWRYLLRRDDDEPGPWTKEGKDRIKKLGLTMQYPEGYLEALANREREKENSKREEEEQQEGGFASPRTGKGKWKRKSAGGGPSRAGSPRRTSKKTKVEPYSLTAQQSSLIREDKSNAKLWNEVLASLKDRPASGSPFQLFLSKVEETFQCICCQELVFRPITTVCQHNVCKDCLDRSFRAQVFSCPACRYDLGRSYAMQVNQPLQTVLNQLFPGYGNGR

Row | Structure (SMILES) | inhibition
1 | Cc1ccc(S(=O)(=O)NC(C)C(=O)NCc2ccc(Cl)cc2)cc1 (centres undefined) | 0.66%
2 | O=C(COC(=O)Cc1ccc([N+](=O)[O-])cc1)NC1CCCCCC1 | 45.9% (active)
3 | C=CCc1cccc2cc(C(=O)NC3CCCC3)c(=O)oc12 | 2.45%
4 | COc1ccc(-n2c(SCC(=O)Nc3ccc(C)c(Cl)c3)nc3ccccc3c2=O)cc1 | 0.63%
5 | O=C(Nc1nc2ccc(Cl)cc2s1)c1cc(-c2ccc(Cl)cc2)nc2ccccc12 | 1.94%
6 | CCOC(=O)c1sc2nc(C)nc(SCC(N)=O)c2c1C | -1.2%
7 | COC(=O)c1ccc2nc(-c3ccccc3)c(Cc3ccc(OC)cc3C)n2c1 | 22.1% (active)
8 | Nc1ncnc2c1ncn2[C@@H]1O[C@H](C(=O)NCC(F)(F)F)[C@@H](O)[C@H]1O | -0.85%
9 | COc1ccc(-n2cc(CNC3CCOCC3)c(-c3cccc(F)c3)n2)cc1 | 21.6% (active)
10 | O=C(CSc1nc2ccccc2s1)N=Nc1c(O)[nH]c2ccccc12 | -3.32%
11 | O=C(c1ccccc1)c1ccc(-c2ccccc2C(=O)NC2CCCCN(Cc3ccc(Cl)cc3)C2=O)cc1 (centres undefined) | -0.04%
12 | CN(C)[C@H]1CCN(c2cccc3c2S(=O)(=O)N2CC[C@H](C2)O3)C1 | -0.6%
13 | CC(NCc1ccco1)C(=O)N1CCCCC1 (centres undefined) | 0.03%
14 | Nn1c(SCC(=O)N2c3ccccc3Sc3ccccc32)nnc1-c1n[nH]c2c1CCC2 | 2%
15 | CCC(=O)c1c(CC)c2n3c1=CC[C@H]3CC(Br)C=2 (some centres undefined) | 1.95%
16 | CCOC(=O)CSc1nc(N2CCOCC2)c2c(c1C#N)CC(C(C)C)OC2 (centres undefined) | 1.09%
17 | O=C1Nc2ccccc2OC1CC(=O)N1CCCCCCC1 (centres undefined) | -2.05%
18 | CC(CCN1CCC(C(O)(c2ccccc2)c2ccccc2)CC1)Oc1ccc([N+](=O)[O-])cc1Cl (centres undefined) | -2.34%
19 | O=C(CN1CCCCC1)Nc1ccccc1Cl | 45.6% (active)
20 | Cc1cc(NS(=O)(=O)c2ccc(NC(=O)CSc3nnc(-c4ccc(C(C)(C)C)cc4)n3Cc3ccco3)cc2)nc(C)n1 | -1.86%
21 | COC(=O)[C@]12C[C@H](CC(=O)NCCC(C)C)C(=O)N(CCc3ccc(OC)c(OC)c3)C1=C[C@H](C(C)(C)C)O[C@@H]2C | 34.2% (active)
22 | Cc1nn(-c2ccccc2)c(-n2cccc2)c1C(=O)O | 1.78%
23 | O=C(CN1CCN(c2ccc(O)cc2)CC1)Nc1ccc(-c2ccccc2)cc1 | -0.69%
24 | O=C(NCC1COc2ccccc2O1)c1ccc(NC(=O)c2cc(F)ccc2F)cc1 (centres undefined) | -0.34%
25 | CCN1CCN(C(=O)N[C@@H](C(=O)N[C@@H]2C(=O)N3C(C(=O)O)=C(CSc4nnnn4C)CS[C@H]23)c2ccc(O)cc2)C(=O)C1=O | -2.2%
26 | O=C(NCCOc1ccccc1F)Nc1ccc(Br)cc1 | 4.11%
27 | CCCC(=O)OCC(=O)Nc1cc(Cl)ccc1[N+](=O)[O-] | -3.24%

Row | Structure (SMILES) | inhibition
28 | O=C(COC(=O)c1cccc(Cl)c1)NC(=O)NCc1ccccc1 | -0.3%
29 | Cc1ccccc1Cn1c2ccccc2c2cnn(CC(=O)NCc3ccco3)c(=O)c21 | 22.5% (active)
30 | COC(=O)C[C@@H]1CC[C@@H]2[C@@H](COc3ccc(NC(=O)Nc4ccc(F)c(F)c4)cc3C(=O)N2C)O1 | 0.81%
31 | O=C(CCS(=O)(=O)c1ccccc1)Nc1ccc(Cl)c(Cl)c1 | 3.31%
32 | CC(C)Oc1ccc(C2NC(=O)NC2=O)cc1 (centres undefined) | 25% (active)
33 | COc1ccc2oc(C(=O)NCc3ccco3)c(C)c2c1 | -0.64%
34 | O=C(Cc1cccs1)NCc1cccc(C(F)(F)F)c1 | 2.41%
35 | COc1ccc2c(c1)CN1CN(CCc3ccccc3)S(=O)(=O)CC21 (centres undefined) | -5.7%
36 | CC(=O)N1CCCN(C2=Nc3ccccc3Sc3ccccc32)CC1 | 11.8%
37 | CNS(=O)(=O)c1cccc(C(=O)NC2CCCc3ccccc32)c1 (centres undefined) | -0.54%
38 | COc1ccccc1C(=O)CSc1nnc(-c2ccccn2)n1-c1ccccc1 | 0.85%
39 | Cc1ccc(COC(=O)CN2C(=O)NC3(CCCC3)C2=O)cc1 | 42.5% (active)
40 | COc1cccc(N2CCN(CC(=O)N(C)Cc3ccc(F)cc3)CC2)c1 | -0.26%
41 | CCCCOCCCNC(=O)C[C@H]1C[C@@]2(C(=O)OC)C(=C[C@H](COCc3ccccc3)O[C@@H]2C)N(Cc2cccc3ccccc23)C1=O | -3.11%
42 | COCCOC(=O)C1=C(C)NC(=O)NC1c1cc2c(cc1Br)OCO2 (centres undefined) | 0.79%
43 | CCOC(=O)N1CCN(Cc2nc3c(c(=O)n(C)c(=O)n3C)n2Cc2ccccc2)CC1 | 1.75%
44 | C=C(C)C1CC23C(=O)C4(C(=O)c5ccccc5)C[C@@]5(C)CCC(CC2C1(C)C)(C4=O)C35OC (some centres undefined) | 0.2%
45 | O=C(/C=C/[C@H]1O[C@@H](n2cnc3c(NC(=O)c4ccccc4)ncnc32)[C@H](O)[C@@H]1O)NCc1ccccc1 | 23% (active)
46 | O=C(CNS(=O)(=O)c1ccccc1F)N1CCN(c2ccccn2)CC1 | -1.25%
47 | Cc1cc(C)cc(NC(=O)Cn2cnc3c(nnn3Cc3ccc(F)cc3)c2=O)c1 | 0.23%
48 | Cn1c(=O)c2c(ncn2CC(=O)N2CCN(c3ccccc3)CC2)n(C)c1=O | -2.46%
49 | O=C(NCc1cccs1)C1CCCN(S(=O)(=O)c2ccc([N+](=O)[O-])cc2)C1 (centres undefined) | 1.19%
50 | CCOc1ccc(N(CC(=O)NCCOc2ccccc2OC)S(=O)(=O)c2ccccc2)cc1 | 28% (active)
51 | Cc1ccc(-c2nnc(SCC(=O)Nc3ccc(Oc4ccccc4)cc3)n2Cc2ccco2)cc1 | -0.31%
52 | Cc1ccc(C(=O)N(Cc2ccccn2)CC2CCCO2)cc1 (centres undefined) | 0.72%
53 | COC(=O)c1ccc2nc(-c3cccc(Br)c3)c(Cc3ccccc3C(F)(F)F)n2c1 | 3.57%
54 | CC(=O)c1cc(-c2ccc3ccccc3c2)c(=O)n2c1CCC2 | -1.09%
